PubChem BioAssay (Tox21)
Several values for one entry are separate records, joined by “and”; a condition that tells them apart may be missing. Equal values may be shown once. Inconclusive results are not listed. Entries that show only a call come without a potency. Unmarked numbers belong to inactive results. Activity calls are given as the source filed them. Calls come from the whole dose curve; as a rule, active = well fitted curve in the direction sought with a large enough effect in the repeat runs; inconclusive = weak or mixed curves; inactive = no such curve, though single readings can be large; an effect the other way counts as inactive or inconclusive.

Assay: qHTS RealTime-Glo MT Cell Viability Assay in HepG2 cells - 32 hour (AID 1224877); note: nearly all actives have a fitted effect of over 55% in size
Conditions: RealTime-Glo luminescence; series mostly up to 76.8 µM
Summary of the method: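 Viability was tracked continuously by NanoLuc luminescence from prosubstrate reduced by living HepG2 cells, at successive time points over 40 h of compound exposure. Cells with reagent were preincubated 5 h at 37 °C before compound addition.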
Potency is the fitted concentration of half-maximal effect.

Compound | Potency | activity change, negative = cytotoxic
Brc1c2ccccc2cc2ccccc12 | inactive | 
C[C@H](CCC(=O)O)[C@H]1CC[C@H]2[C@@H]3CC[C@@H]4C[C@H](O)CC[C@]4(C)[C@H]3C[C@H](O)[C@]12C | inactive | 
COC(=O)C1=C(C)NC(COC(N)=O)=C(C(=O)OC(C)C)C1c1cccc(Cl)c1Cl (stereo unspecified) | 19 µM (active) | 
CCCCOC(=O)CCCCCCCC(=O)OCCCC | inactive | 
CCN(CC)c1ccc(C(=C2C=CC(=[N+](CC)CC)C=C2)c2cc(S(=O)(=O)O)ccc2S(=O)(=O)[O-])cc1 | inactive | 
CCCCCCCCCCCCCCCCCCOS(=O)(=O)O | inactive | 
CCC(C)(C)CC | inactive | 
CCOC(=O)NCCOc1ccc(Oc2ccccc2)cc1 | inactive | 
O=[N+]([O-])c1ccc(NCCO)c(OCCO)c1 | inactive | 
CN1CCN(C(c2ccccc2)c2ccccc2)CC1 | inactive | 
O=C(O)c1nc(Cl)c(Cl)c(Cl)c1Cl | inactive | 
O=C(O)C1(C(=O)O)CCC1.[NH2-].[NH2-].[Pt+2] | inactive | 
CCCCCCCCCCCCCCOS(=O)(=O)O | inactive | 
CCN(CC)CCOC(=O)C(Cc1cccc2ccccc12)CC1CCCO1 (stereo unspecified) | inactive | 
CCCNCC(O)COc1ccccc1C(=O)CCc1ccccc1 (stereo unspecified) | inactive | 
O=C1C(O)=C(O)C(=O)C(O)=C1O | inactive | 
C/C(=C(\CCOP(=O)(O)O)SC(=O)c1ccccc1)N(C=O)Cc1cnc(C)nc1N |  | 2.64% [at 6.97 µM]
C=CC(=O)OCCOCCOCCOCCOC(=O)C=C | 48.5 µM (active) | 
CC(=O)c1ccc2c(c1)N(CCCN(C)C)c1ccccc1S2 | inactive | 
C/C=C(/C(=C/C)c1ccc(OC(C)=O)cc1)c1ccc(OC(C)=O)cc1 | inactive | 
NCC(=O)CCC(=O)O | inactive | 
CCCCCCCC#N | inactive | 
CCCCCCCCCCCCN1CCCCCC1=O | inactive | 
CCC(C)O (stereo unspecified) | inactive | 
O=[N+]([O-])c1cccc(S(=O)(=O)O)c1 | inactive | 
CN(C)CCN(Cc1ccccc1)c1ccccn1 | inactive | 
CCNc1cc(O)ccc1C | inactive | 
C#CCN(C)CCCOc1ccc(Cl)cc1Cl | inactive | 
Nc1cc(C(=O)O)c(O)c(S(=O)(=O)O)c1 | inactive | 
C=C1C(=C/C=C2\CCC[C@]3(C)[C@@H]([C@H](C)/C=C/[C@@H](O)C4CC4)CC[C@@H]23)C[C@@H](O)C[C@@H]1O | inactive | 

Assay: A CellTox Green Cytotoxicity Assay to monitor cytotoxicity in HepG2 cells - 24 hour (AID 1224878); note: nearly all actives have a fitted effect of over 45% in size
Conditions: CellTox Green fluorescence; series mostly up to 76.8 µM
Summary of the method: (§1)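 First, HepG2 cells (600/well) mixed with reagent were plated; second, after 5 h at 37 C they received compounds via pintool; third, fluorescence was measured at 0 h through 40 h at 8 h intervals.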

Compound | Potency | cytotoxicity
Brc1c2ccccc2cc2ccccc12 | inactive | 
C[C@H](CCC(=O)O)[C@H]1CC[C@H]2[C@@H]3CC[C@@H]4C[C@H](O)CC[C@]4(C)[C@H]3C[C@H](O)[C@]12C | inactive | 
CCCCOC(=O)CCCCCCCC(=O)OCCCC | inactive | 
CCN(CC)c1ccc(C(=C2C=CC(=[N+](CC)CC)C=C2)c2cc(S(=O)(=O)O)ccc2S(=O)(=O)[O-])cc1 | inactive | 
CCC(C)(C)CC | inactive | 
CCOC(=O)NCCOc1ccc(Oc2ccccc2)cc1 | inactive | 
O[C@@H](COc1cccc2ncccc12)CN1CCN(C2c3ccccc3[C@@H]3[C@H](c4ccccc42)C3(F)F)CC1 (stereo partly specified) | inactive | 
O=[N+]([O-])c1ccc(NCCO)c(OCCO)c1 | inactive | 
CN1CCN(C(c2ccccc2)c2ccccc2)CC1 | inactive | 
O=C(O)c1nc(Cl)c(Cl)c(Cl)c1Cl | inactive | 
O=C(O)C1(C(=O)O)CCC1.[NH2-].[NH2-].[Pt+2] | inactive | 
CCCCCCCCCCCCCCOS(=O)(=O)O | 34.7 µM (active) | 
CCN(CC)CCOC(=O)C(Cc1cccc2ccccc12)CC1CCCO1 (stereo unspecified) | inactive | 
O=C1C(O)=C(O)C(=O)C(O)=C1O | inactive | 
C/C(=C(\CCOP(=O)(O)O)SC(=O)c1ccccc1)N(C=O)Cc1cnc(C)nc1N |  | -0.377% [at 6.97 µM]
C=CC(=O)OCCOCCOCCOCCOC(=O)C=C | inactive | 
CC(=O)c1ccc2c(c1)N(CCCN(C)C)c1ccccc1S2 | inactive | 
CNCCCN1c2ccccc2CCc2ccccc21 | 26.8 µM (active) | 
C/C=C(/C(=C/C)c1ccc(OC(C)=O)cc1)c1ccc(OC(C)=O)cc1 | inactive | 
NCC(=O)CCC(=O)O | inactive | 
CCCCCCCC#N | inactive | 
O=C(Nc1ccccc1)c1ccccc1O | inactive | 
CCC(C)O (stereo unspecified) | inactive | 
O=[N+]([O-])c1cccc(S(=O)(=O)O)c1 | inactive | 
CN(C)CCN(Cc1ccccc1)c1ccccn1 | inactive | 
CCNc1cc(O)ccc1C | inactive | 
C#CCN(C)CCCOc1ccc(Cl)cc1Cl | inactive | 
Nc1cc(C(=O)O)c(O)c(S(=O)(=O)O)c1 | inactive | 
C=C1C(=C/C=C2\CCC[C@]3(C)[C@@H]([C@H](C)/C=C/[C@@H](O)C4CC4)CC[C@@H]23)C[C@@H](O)C[C@@H]1O | inactive | 

Assay: A CellTox Green Cytotoxicity Assay to monitor cytotoxicity in HepG2 cells - 40 hour (AID 1224879); note: nearly all actives have a fitted effect of over 40% in size
Conditions: CellTox Green fluorescence; series mostly up to 76.8 µM
Summary of the method: as §1

Compound | Potency | cytotoxicity increase
C[C@H](CCC(=O)O)[C@H]1CC[C@H]2[C@@H]3CC[C@@H]4C[C@H](O)CC[C@]4(C)[C@H]3C[C@H](O)[C@]12C | inactive | 
CCCCOC(=O)CCCCCCCC(=O)OCCCC | inactive | 
CCN(CC)c1ccc(C(=C2C=CC(=[N+](CC)CC)C=C2)c2cc(S(=O)(=O)O)ccc2S(=O)(=O)[O-])cc1 | inactive | 
CCOC(=O)NCCOc1ccc(Oc2ccccc2)cc1 | inactive | 
O[C@@H](COc1cccc2ncccc12)CN1CCN(C2c3ccccc3[C@@H]3[C@H](c4ccccc42)C3(F)F)CC1 (stereo partly specified) | inactive | 
O=[N+]([O-])c1ccc(NCCO)c(OCCO)c1 | inactive | 
CN1CCN(C(c2ccccc2)c2ccccc2)CC1 | inactive | 
O=C(O)c1nc(Cl)c(Cl)c(Cl)c1Cl | inactive | 
O=C(O)C1(C(=O)O)CCC1.[NH2-].[NH2-].[Pt+2] | inactive | 
CCN(CC)CCOC(=O)C(Cc1cccc2ccccc12)CC1CCCO1 (stereo unspecified) | inactive | 
O=C1C(O)=C(O)C(=O)C(O)=C1O | inactive | 
C/C(=C(\CCOP(=O)(O)O)SC(=O)c1ccccc1)N(C=O)Cc1cnc(C)nc1N |  | -0.293% [at 6.97 µM]
C=CC(=O)OCCOCCOCCOCCOC(=O)C=C | 24.7 µM (active) and 13.7 µM (active) | 
CNCCCN1c2ccccc2CCc2ccccc21 | 26.8 µM (active) | 
C/C=C(/C(=C/C)c1ccc(OC(C)=O)cc1)c1ccc(OC(C)=O)cc1 | inactive | 
NCC(=O)CCC(=O)O | inactive | 
CCCCCCCC#N | inactive | 
CCC(C)O (stereo unspecified) | inactive | 
O=[N+]([O-])c1cccc(S(=O)(=O)O)c1 | inactive | 
CN(C)CCN(Cc1ccccc1)c1ccccn1 | inactive | 
C#CCN(C)CCCOc1ccc(Cl)cc1Cl | 6.01 µM (active) | 
C=C1C(=C/C=C2\CCC[C@]3(C)[C@@H]([C@H](C)/C=C/[C@@H](O)C4CC4)CC[C@@H]23)C[C@@H](O)C[C@@H]1O | inactive | 
